# Experimental data: PubChem BioAssay (NCATS)
# Results filed as inconclusive are left out. Unmarked numbers belong to inactive results. Active and inactive are the calls of the source. Calls come from the whole dose curve; as a rule, active = well fitted cell-killing curve with a large enough effect; inconclusive = small, poorly fitted or top-dose-only effect, or effect the other way; inactive = no such curve, though single readings can be large or run the other way.
# Legend:
# [1] = Quantitative High-Throughput drug screen in 47 multiple myeloma cell lines against the NCATS MIPE library collection: MM1R_ATCC cell viability assay (AID 1918981); note: nearly all actives have a fitted effect of over 35% in size
# In short: (§1)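 ATP-based luminescence (CellTiter-Glo, 5 min RT incubation) quantified surviving cells following two days' treatment with MIPE 4.0 agents at 37 °C, 5% CO2.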
# [2] = Quantitative High-Throughput drug screen in 47 multiple myeloma cell lines against the NCATS MIPE library collection: LP1_DSMZ cell viability assay (AID 1918982); note: nearly all actives have a fitted effect of over 35% in size
# In short: as §1
# [3] = Quantitative High-Throughput drug screen in 47 multiple myeloma cell lines against the NCATS MIPE library collection: KMS28PE_JCRB cell viability assay (AID 1918983); note: nearly all actives have a fitted effect of over 35% in size
# In short: as §1
# [4] = Quantitative High-Throughput drug screen in 47 multiple myeloma cell lines against the NCATS MIPE library collection: L363_DSMZ cell viability assay (AID 1918984); note: nearly all actives have a fitted effect of over 40% in size
# In short: as §1
# [5] = Quantitative High-Throughput drug screen in 47 multiple myeloma cell lines against the NCATS MIPE library collection: KMS34_JCRB cell viability assay (AID 1918985); note: nearly all actives have a fitted effect of over 40% in size
# In short: as §1
# [6] = Quantitative High-Throughput drug screen in 47 multiple myeloma cell lines against the NCATS MIPE library collection: OPM1_PLB cell viability assay (AID 1918989); note: nearly all actives have a fitted effect of over 40% in size
# In short: as §1
# [7] = Quantitative High-Throughput drug screen in 47 multiple myeloma cell lines against the NCATS MIPE library collection: SKMM1_PLB cell viability assay (AID 1919863); conditions: SKMM1 myeloma viability, CellTiter-Glo ATP, 48 h; viability: stronger effect = lower value; note: nearly all actives have a fitted effect of over 35% in size
# In short: as §1
# [8] = Quantitative High-Throughput drug screen in 47 multiple myeloma cell lines against the NCATS MIPE library collection: U266_ATCC cell viability assay (AID 1919864); note: nearly all actives have a fitted effect of over 35% in size
# In short: as §1
# [9] = Quantitative High-Throughput drug screen in 47 multiple myeloma cell lines against the NCATS MIPE library collection: XG6_PLB cell viability assay (AID 1919865); note: nearly all actives have a fitted effect of over 40% in size
# In short: as §1
# [10] = Quantitative High-Throughput drug screen in 47 multiple myeloma cell lines against the NCATS MIPE library collection: VP6_DJ cell viability assay (AID 1919867); note: nearly all actives have a fitted effect of over 40% in size;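 for viability (% of DMSO): 100% = DMSO-only wells and 0% = wells with media alone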
# In short: as §1
# [11] = Quantitative High-Throughput drug screen in 47 multiple myeloma cell lines against the NCATS MIPE library collection: UTMC2_PLB cell viability assay (AID 1919868); conditions: CellTiter-Glo ATP luminescence, 48 h; viability (% of DMSO control): at 45.8 µM (top of the series); note: nearly all actives have a fitted effect of over 55% in size
# In short: as §1
# [12] = Quantitative High-Throughput drug screen in 47 multiple myeloma cell lines against the NCATS MIPE library collection: PE2_PLB cell viability assay (AID 1919869); note: nearly all actives have a fitted effect of over 35% in size
# In short: as §1
# [13] = Quantitative High-Throughput drug screen in 47 multiple myeloma cell lines against the NCATS MIPE library collection: PCM6_Riken cell viability assay (AID 1919870); note: nearly all actives have a fitted effect of over 30% in size
# In short: as §1
# [14] = Quantitative High-Throughput drug screen in 47 multiple myeloma cell lines against the NCATS MIPE library collection: RPMI8226_ATCC cell viability assay (AID 1919871); note: nearly all actives have a fitted effect of over 30% in size
# In short: as §1
# [15] = Quantitative High-Throughput drug screen in 47 multiple myeloma cell lines against the NCATS MIPE library collection: OPM2_DSMZ cell viability assay (AID 1919872); note: nearly all actives have a fitted effect of over 30% in size
# In short: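 Primary qHTS used for cherry-picking: cells at 500/well, library compounds for 48 h (37C, 5% CO2), luminescent ATP assay.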
# [16] = Quantitative High-Throughput drug screen in 47 multiple myeloma cell lines against the NCATS MIPE library collection: KMS11_JCRBsus cell viability assay (AID 1919873); note: nearly all actives have a fitted effect of over 50% in size
# In short: as §1
# [17] = Quantitative High-Throughput drug screen in 47 multiple myeloma cell lines against the NCATS MIPE library collection: KMS28BM_JCRB cell viability assay (AID 1919874); note: nearly all actives have a fitted effect of over 35% in size
# In short: as §1
# [18] = Quantitative High-Throughput drug screen in 47 multiple myeloma cell lines against the NCATS MIPE library collection: XG1_PLB cell viability assay (AID 1919866); note: nearly all actives have a fitted effect of over 35% in size
# In short: as §1
# [19] = Quantitative High-Throughput drug screen in 47 multiple myeloma cell lines against the NCATS MIPE library collection: OCIMY7_PLB cell viability assay (AID 1918987); conditions: OCI-MY7 myeloma viability, CellTiter-Glo ATP, 48 h; viability (% of DMSO): at 45.8 µM (top of the series); note: nearly all actives have a fitted effect of over 65% in size
# In short: as §1
# Potency is the fitted concentration of half-maximal effect.
SMILES,Potency [1],Potency [2],Potency [3],Potency [4],Potency [5],Potency [6],Potency [7],Potency [8],Potency [9],Potency [10],Potency [11],Potency [12],Potency [13],Potency [14],Potency [15],Potency [16],Potency [17],Potency [18],Potency [19],viability [7]
COc1cccc2c1C(=O)c1c(O)c3c(c(O)c1C2=O)C[C@@](O)(C(=O)CO)C[C@@H]3O[C@H]1C[C@H](N)[C@H](OC2CCCCO2)[C@H](C)O1 (some centres undefined),0.296 µM (active),18.7 µM (active),2.64 µM (active),inactive,2.64 µM (active),16.6 µM (active),2.64 µM (active),2.35 µM (active),662 nM (active),5.26 µM (active),166 nM (active),1.18 µM (active),1.32 µM (active),7.43 µM (active),16.6 µM (active),2.64 µM (active),1.66 µM (active),–,–,–
CC(=O)N[C@H]1[C@@H]([C@H](O)[C@H](O)CO)OC(C(=O)O)=C[C@@H]1N=C(N)N,inactive,inactive,inactive,inactive,inactive,inactive,–,–,inactive,inactive,–,inactive,inactive,–,inactive,inactive,–,inactive,–,–
C[C@H](NCc1ccc2c(c1)nc(NC(=O)c1ccc(-c3cn[nH]c3)s1)n2CCc1ccccc1)C(C)(C)C,1.66 µM (active),1.05 µM (active),2.35 µM (active),0.469 µM (active),1.05 µM (active),1.18 µM (active),2.96 µM (active),–,935 nM (active),0.526 µM (active),–,1.05 µM (active),0.418 µM (active),2.96 µM (active),2.09 µM (active),0.59 µM (active),0.833 µM (active),0.743 µM (active),418 nM (active),–
CCCc1nc(C(C)(C)O)c(C(=O)O)n1Cc1ccc(-c2ccccc2-c2nn[nH]n2)cc1,inactive,inactive,inactive,inactive,inactive,–,–,–,inactive,–,–,inactive,inactive,–,inactive,inactive,inactive,inactive,–,131%
CCOC(=O)[C@H](CCc1ccccc1)N[C@@H](C)C(=O)N1[C@@H](C(=O)O)C[C@H]2CCC[C@@H]21,16.6 µM (active),20.9 µM (active),23.5 µM (active),7.43 µM (active),26.4 µM (active),5.26 µM (active),–,8.33 µM (active),7430 nM (active),6.62 µM (active),–,8.33 µM (active),8.33 µM (active),–,–,6.62 µM (active),5.9 µM (active),7.43 µM (active),–,–
